Experimental data published in the supplement of paper PMC6089552.
The campaign covered roughly 3,200 compounds. About 300 (9.4%) showed activity. The sample as a whole holds a higher share of actives than the screen did.

System: A673/TR/shEF
Experiment: cell viability (LOESS-normalised, relative to median of negative controls) (log2 ratio); higher = more viable cells (less compound effect), active = hit call of the paper (over 3 MAD below the median)
Conditions: treatment time: 72 h
How it was run: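 Viability of A673/TR/shEF Ewing sarcoma cells was determined by CellTiter-Glo luminescence. The cells, at 1,500 per well in 384-well plates, were grown with or without doxycycline from 24 h before compound addition to switch on EWS-FLI1 shRNA knockdown, then exposed for three days to library compounds at two or more concentrations or to DMSO controls. Signals were LOESS-corrected plate by plate, normalised to the negative-control median and log2-transformed.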

[1] = 0.103 µM, library screen: screen3, EWS-FLI1 expression: high (no doxycycline)
[2] = 0.103 µM, library screen: screen3, EWS-FLI1 expression: low (doxycycline-induced shRNA knockdown)
[3] = 0.308 µM, library screen: screen3, EWS-FLI1 expression: high (no doxycycline)
[4] = 0.308 µM, library screen: screen3, EWS-FLI1 expression: low (doxycycline-induced shRNA knockdown)
[5] = 0.926 µM, library screen: screen3, EWS-FLI1 expression: high (no doxycycline)
[6] = 0.926 µM, library screen: screen3, EWS-FLI1 expression: low (doxycycline-induced shRNA knockdown)
[7] = 2.8 µM, library screen: screen3, EWS-FLI1 expression: high (no doxycycline)
[8] = 2.8 µM, library screen: screen3, EWS-FLI1 expression: low (doxycycline-induced shRNA knockdown)
[9] = 8.3 µM, library screen: screen3, EWS-FLI1 expression: high (no doxycycline)
[10] = 8.3 µM, library screen: screen3, EWS-FLI1 expression: low (doxycycline-induced shRNA knockdown)
[11] = 25 µM, library screen: screen3, EWS-FLI1 expression: high (no doxycycline)
[12] = 25 µM, library screen: screen3, EWS-FLI1 expression: low (doxycycline-induced shRNA knockdown)
[13] = 0.25 µM, library screen: screen1, EWS-FLI1 expression: high (no doxycycline)
[14] = 0.25 µM, library screen: screen1, EWS-FLI1 expression: low (doxycycline-induced shRNA knockdown)
[15] = 2.5 µM, library screen: screen1, EWS-FLI1 expression: high (no doxycycline)
[16] = 2.5 µM, library screen: screen1, EWS-FLI1 expression: low (doxycycline-induced shRNA knockdown)
[17] = 0.25 µM, library screen: screen2, EWS-FLI1 expression: high (no doxycycline)
[18] = 0.25 µM, library screen: screen2, EWS-FLI1 expression: low (doxycycline-induced shRNA knockdown)
[19] = 2.5 µM, library screen: screen2, EWS-FLI1 expression: high (no doxycycline)
[20] = 2.5 µM, library screen: screen2, EWS-FLI1 expression: low (doxycycline-induced shRNA knockdown)
[21] = 0.025 µM, library screen: screen1, EWS-FLI1 expression: high (no doxycycline)
[22] = 0.025 µM, library screen: screen1, EWS-FLI1 expression: low (doxycycline-induced shRNA knockdown)
[23] = 25 µM, library screen: screen1, EWS-FLI1 expression: high (no doxycycline)
[24] = 25 µM, library screen: screen1, EWS-FLI1 expression: low (doxycycline-induced shRNA knockdown)

Measured: cell viability (log2)

C[N+]1(C)C2CC(OC(=O)C(O)(c3cccs3)c3cccs3)CC1C1OC12 (centres undefined)
inactive: [1] 0.0262 | [2] 0.0758 | [3] 0.0294 | [4] 0.0213 | [5] -0.023 | [6] 0.0295 | [7] 0.0205 | [8] 0.0567 | [9] 0.0784 | [10] 0.0507 | [11] 0.1 | [12] 0.116

COC(=O)C(C(C)=O)C(C)=O
inactive: [13] 0.0323 | [14] 0.0334 | [15] 0.0258 | [16] 0.125

CC(/C=C/C=C(\C)c1cc(C(C)(C)C)cc(C(C)(C)C)c1)=C\C(=O)O
inactive: [17] 0.134 | [18] 0.0751 | [19] 0.0952 | [20] 0.134

C=CCNC(=O)c1ccc(CN(c2cccc(Cl)c2)S(C)(=O)=O)cc1
inactive: [13] 0.0663 | [14] 0.0926 | [15] 0.107 | [16] 0.133

NCCC(=O)c1ccccc1N
inactive: [13] 0.0986 | [14] 0.0335 | [15] 0.167 | [16] 0.184

O=C(O)c1c2ccccc2cc2ccccc12
inactive: [13] 0.0833 | [14] 0.174 | [15] 0.112 | [16] 0.125

C[N+](C)(C)CCC(=O)c1cccc2ccccc12
inactive: [18] 0.0591 | [20] -0.0126
active: [17] -0.0772 | [19] -0.524

COC(=O)C[C@H]1C(C)(C)C(OC(C)=O)[C@]2(O)C=C3C(CC[C@]4(C)C3CC(=O)O[C@H]4c3ccoc3)C1(C)C2=O (some centres undefined)
inactive: [13] 0.102 | [14] 0.114 | [15] 0.0649 | [16] 0.0874

COc1nc(N)nc2c1ncn2[C@@H]1O[C@H](CO)[C@@H](O)[C@@H]1O
inactive: [1] -0.0331 | [2] 0.0967 | [3] 0.111 | [4] 0.1 | [5] 0.0614 | [6] 0.133 | [7] 0.0686 | [8] 0.0525 | [9] 0.0218 | [10] 0.0206 | [11] 0.0232 | [12] 0.121

COc1ccc(C[C@@H](N)C(=O)N[C@H]2[C@@H](O)[C@H](n3cnc4c(N(C)C)ncnc43)O[C@@H]2CO)cc1
active: [15] -1.82 | [16] -2
inactive: [13] 0.0185 | [14] -0.00341

C[C@H](Cc1ccccc1)Nc1ncnc2c1ncn2[C@@H]1O[C@H](CO)[C@H](O)C1O (some centres undefined)
inactive: [17] 0.0269 | [18] 0.14 | [19] 0.0399 | [20] 0.136

CN1/C(=C(\O)Nc2ccccn2)C(=O)c2ccccc2S1(=O)=O
inactive: [1] 0.0972 | [2] 0.122 | [13] -0.035 | [14] 0.0628 | [17] 0.14 | [18] 0.0798 | [3] 0.121 | [4] 0.145 | [5] 0.194 | [6] 0.0843 | [15] 0.139 | [16] 0.148 | [19] 0.135 | [20] 0.0591 | [7] 0.173 | [8] 0.0997 | [9] 0.146 | [10] 0.0703 | [11] 0.152 | [12] 0.0778

Nc1nc(Nc2ccccc2)nc2c1ncn2C1O[C@H](CO)[C@@H](O)[C@H]1O (some centres undefined)
inactive: [17] 0.161 | [18] 0.05 | [19] 0.213 | [20] -0.0193

Nc1cccc(-c2cc3c(Oc4cccc(O)c4)ncnc3[nH]2)c1
inactive: [1] 0.136 | [2] 0.0102 | [3] 0.0422 | [4] 0.0346 | [5] 0.0247 | [6] 0.00411 | [7] -0.00369 | [8] 0.0285 | [9] -0.0241 | [10] 0.0796
active: [11] -0.494 | [12] -0.321

O=C(O)C1(O)C[C@@H](O)C(O)[C@H](O)C1 (some centres undefined)
inactive: [13] 0.068 | [14] -0.0312 | [15] 0.121 | [16] -0.0156

CC(=O)O[C@H]1C[C@@H](OC(C)=O)C(C)(C)[C@@H]2C[C@@H](OC(C)=O)[C@]3(C)[C@H](CC[C@@]4(C)[C@H](c5ccoc5)OC(=O)[C@H]5O[C@@]534)[C@@]12C
inactive: [13] -0.0343 | [14] 0.0186 | [15] 0.075 | [16] 0.143

COc1cc(/C=C(\C#N)C(N)=O)cc(CSc2nc3ccccc3s2)c1O
inactive: [21] 0.119 | [22] 0.0154 | [13] 0.2 | [14] -0.0796 | [15] 0.0235 | [16] 0.0635 | [23] -0.058 | [24] -0.0713

N#CC(C#N)=C(N)/C(C#N)=C/c1cc(O)c(O)c(O)c1
0.289: [21]
active: [15] -0.312 | [23] -0.175
inactive: [22] -0.0659 | [14] -0.0126 | [17] 0.21 | [18] 0.0773 | [16] 0.0388 | [19] 0.23 | [20] 0.0527 | [24] 0.0813
0.296: [13]

N#CC(C#N)=C(N)/C(C#N)=C/c1ccc(O)cc1
inactive: [17] 0.137 | [18] 0.116 | [19] 0.199 | [20] 0.0447

N#CC(C#N)=C(N)/C(C#N)=C/c1ccc2[nH]ccc2c1
active: [15] -0.421 | [23] -0.203
0.369: [21]
inactive: [22] 0.0769 | [13] 0.269 | [14] 0.0358 | [16] 0.0519 | [24] 0.0138

CC(=O)Oc1ccc(O)cc1
inactive: [13] -0.0255 | [14] 0.056 | [15] 0.0239 | [16] 0.00436

COC1=CC(=O)OC(CCc2ccc(OC)c(OC)c2)C1 (centres undefined)
inactive: [13] 0.144 | [14] -0.00163 | [15] 0.181 | [16] 0.0406

COc1cc2occ(-c3ccc(O)cc3)c(=O)c2c(OC)c1O
inactive: [13] 0.0883 | [14] 0.0895 | [15] 0.108 | [16] 0.0533

O=c1cccc2cc(O)c(O)c(O)c2c1O
inactive: [13] -0.000737 | [14] -0.0453 | [15] 0.0367 | [16] 0.0294

COc1cc(OC)c2c(=O)c(OC)c(-c3ccc(OC)c(OC)c3)oc2c1
inactive: [13] 0.019 | [14] 0.0595 | [15] 0.0902 | [16] -0.0343

O=C1Cc2c([nH]c3ccc(Br)cc23)-c2ccccc2N1
inactive: [17] 0.148 | [18] 0.0907 | [19] 0.128 | [20] 0.118

O=C1Cc2c([nH]c3ccc([N+](=O)[O-])cc23)-c2ccccc2N1
active: [19] -0.122 | [20] -0.312
inactive: [17] 0.0426 | [18] 0.0802

O=c1c(-c2ccccc2)coc2cc(O)cc(O)c12
inactive: [13] -0.0366 | [14] 0.014 | [15] 0.0821 | [16] 0.099

CC(C)N1C(=O)/C(=C\c2ccco2)SC1=S
inactive: [13] 0.136 | [14] 0.0809 | [15] 0.114 | [16] 0.139

O=C(O[C@@H]1Cc2c(O)cc(O)cc2O[C@@H]1c1cc2cc([C@H]3Oc4cc(O)cc(O)c4C[C@H]3O)cc(=O)c(O)c2c(O)c1O)c1cc(O)c(O)c(O)c1
inactive: [13] 0.115 | [14] 0.032 | [15] 0.00601 | [16] -0.0597

COc1cc2cccc(OC)c(=O)c2c(OC)c1OC
inactive: [13] 0.0955 | [14] 0.0427 | [15] 0.109 | [16] 0.0214

COC(=O)c1cc(OC)c(=O)c2c(OC)c(OC)ccc2c1
inactive: [14] 0.0503 | [15] 0.0906 | [16] -0.0346
active: [13] -0.0869

COC(=O)c1cc(=O)c(O)c2c(O)c(O)ccc2c1
inactive: [13] 0.103 | [14] 0.0315 | [15] 0.145 | [16] 0.0325

COc1ccccc1NC(=O)C1=C(C)NC(=O)NC1c1cccc(Cl)c1 (centres undefined)
inactive: [13] 0.0986 | [14] 0.0367 | [15] 0.0178 | [16] 0.0125

CC(C)CCCCCOC(=O)COc1ccc(Cl)cc1Cl
inactive: [13] 0.0385 | [14] 0.102 | [15] 0.111 | [16] -0.0211

CC1(C)C2CC(=O)[C@]3(C)C(CC[C@@]4(C)[C@H](C(=O)O)OC(=O)C5OC543)[C@@]2(C)[C@@H](O)C[C@H]1O (some centres undefined)
inactive: [13] 0.0536 | [14] 0.0574 | [15] 0.0836 | [16] 0.107

Cc1cc(N2CCN(c3ncccn3)CC2)n2c(nc3ccccc32)c1C#N
inactive: [13] 0.119 | [14] 0.0784 | [15] 0.108 | [16] 0.0845

CC1(COc2ccc3c(c2)ncn3-c2ccc3cccc(N4CCC(N)CC4)c3n2)COC1
inactive: [1] -0.0477 | [2] -0.0112 | [3] 0.0251 | [4] 0.0104 | [5] 0.0241 | [6] 0.0302 | [7] 0.0311 | [8] 0.0382 | [10] -0.0084
active: [9] -0.22 | [11] -1.66 | [12] -0.632

COc1ccc(OC)c(CN2CCN(Cc3ccccc3F)CC2)c1
inactive: [13] 0.0715 | [14] 0.0693 | [15] 0.123 | [16] 0.0288

C=C1C2CCC3(C)C(c4ccoc4)OC(=O)CC13OC1CC(=O)C(C)(C)C(CC(=O)OC)C12C (centres undefined)
inactive: [13] 0.0862 | [14] 0.067 | [15] 0.0511 | [16] 0.0888
